Source: PubChem
The list is not random: actives were taken first. Their share in the collection is about 10%.
ALDH1A1 inh: ALDH1A1 (human) enzyme inhibition | Purified ALDH1A1, NADH fluorescence, propionaldehyde substrate | Potency, µM (titrated, usually from 75.3 µM), inactives show at the top dose activity, negative = inhibition, hits mostly inhibitors | 220,000 tested, 7.3% active;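 note: potency is the fitted concentration of half-maximal effect; plate controls were no enzyme wells and a reference inhibitor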
LMNA splice mod: modulators of lamin A splicing | HeLa LMNA splicing GFP/RFP minigene ratio, 48 h | Potency, µM (titrated, usually from 46.1 µM), for inactives: top-dose ratio change, negative = inhibition, actives largely listed as inhibitors | 200,000 tested, 0.01% active | AID 1487; active = well fitted inhibition curve with a large enough effect in the signal ratio, with a control signal flat, not every such curve was filed as active; inconclusive = small, poorly fitted or top-dose-only effect, or effect the other way, or a change in a side signal; the % refers to the signal ratio; note: potency is the fitted concentration of half-maximal effect
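S3 HeLa stable clones carrying a lamin A-EGFP splicing minigene plus DsRed2 were seeded at 600 cells/well in Opti-MEM with 2% FBS, pin-dosed and incubated 48 h at 37°C. Acumen cytometry (488 nm) gave the GFP/RFP total-intensity ratio.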
PNC inhibitor: blocks assembly of the perinucleolar compartment. 140,000 tested, 3.1% active. PC3M PTB-GFP, PNC prevalence imaging, 16 h; hits give low values. activity change (PNC), negative = inhibition, % at 10 µM;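 active = readout at or below -70, meaning at least 70% loss of cells showing the perinucleolar compartment, a nuclear body marking cancer cells; inconclusive = readout between -30 and a set limit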;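 note: plate controls were DMSO wells for no effect and camptothecin positive control wells for full effect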
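Compounds are pinned in duplicate onto adhered PC3M cells stably expressing GFP-tagged PTB and incubated 16 h at 37 C. Cells are then fixed, nuclei stained with Hoechst, and PNC-positive cells counted.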
HPGD block: HPGD (human) dehydrogenase inhibition | purified HPGD, NADH fluorescence kinetic, PGE2 substrate | 150,000 tested, 4.3% active | AID 894 | Potency, µM, inactives show at the highest dose activity change, negative = inhibition, hits mostly inhibitors; note: potency is the fitted concentration of half-maximal effect
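20 nM HPGD preincubated 15 min at room temperature with compound in 50 mM Tris-HCl pH 8, 0.01% Tween 20. Started with 1 mM NAD+ and 30 uM prostaglandin E2; NADH fluorescence (360/450 nm) read 5 times over 30-s intervals, last minus first.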
12-hLO inh: 12-hLO (ALOX12) enzyme inhibition | P18054 | purified 12-hLO, xylenol orange hydroperoxide absorbance | Potency, µM (doses to about 57.1 µM), without a hit: at the top dose activity change, negative = inhibition, usual class: inhibitors | 150,000 tested, 0.12% active; active = well fitted inhibition curve with a large enough effect; inconclusive = small, poorly fitted or top-dose-only effect; note: potency is the fitted concentration of half-maximal effect; nearly all actives have a fitted effect of over 55% in size
Target sequence (P18054 whole entry, looked up): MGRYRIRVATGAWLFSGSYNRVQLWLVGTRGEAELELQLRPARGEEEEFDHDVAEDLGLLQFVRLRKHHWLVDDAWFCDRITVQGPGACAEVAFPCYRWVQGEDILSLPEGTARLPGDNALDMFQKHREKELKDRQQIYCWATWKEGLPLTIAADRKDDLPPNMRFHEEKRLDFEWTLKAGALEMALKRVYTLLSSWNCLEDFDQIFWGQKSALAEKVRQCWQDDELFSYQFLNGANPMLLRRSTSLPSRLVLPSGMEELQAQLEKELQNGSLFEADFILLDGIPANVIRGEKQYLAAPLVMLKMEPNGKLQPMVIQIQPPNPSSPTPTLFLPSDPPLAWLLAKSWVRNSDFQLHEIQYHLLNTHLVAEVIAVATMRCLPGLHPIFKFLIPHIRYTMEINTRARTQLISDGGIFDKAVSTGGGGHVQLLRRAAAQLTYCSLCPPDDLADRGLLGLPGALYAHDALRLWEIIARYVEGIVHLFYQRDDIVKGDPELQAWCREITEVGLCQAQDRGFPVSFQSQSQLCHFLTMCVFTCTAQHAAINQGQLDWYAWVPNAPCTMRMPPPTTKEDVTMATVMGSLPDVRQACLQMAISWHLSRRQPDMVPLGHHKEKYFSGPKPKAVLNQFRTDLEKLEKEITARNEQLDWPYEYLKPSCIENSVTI
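Xylenol orange chromogenic assay: hydroperoxide from 12hLO oxidises Fe(II), giving red-shifted Fe(III)-XO absorbance. Conditions: 150 nM enzyme, 40 uM arachidonic acid, 25 mM Hepes pH 7.0, 0.01% Triton X-100, 30 min, room temperature.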
* marks the source's active call; other numbers are inactive results; ? = inconclusive; . = not tested or not shown; [ ] = another dose, or the depositor's remark. Unless noted, calls come from the whole dose curve; as a rule, active = well fitted inhibition curve with a large enough effect (not every such curve was filed as active); inconclusive = small, poorly fitted or top-dose-only effect, or another doubt; inactive = no such curve, though single readings can be large or run the other way. Unless noted, % is set by controls: 0 for no effect and ±100 for the full control effect.

SMILES | ALDH1A1 inh | LMNA splice mod | PNC inhibitor | HPGD block | 12-hLO inh
O=C(CNC(=O)c1ccncc1)N/N=C/c1ccc(O)cc1O | 4% | 0%[46 µM] | . | . | .
COc1ccc(/C=N/OCC(=O)NCc2cccs2)c(OC)c1 | ? | -7% | ? | . | 1%
CCc1nn2c(=O)cc(COC(=O)C(CC)c3ccccc3)nc2s1 (stereo unspecified) | . | -8%[46 µM] | . | . | .
Cc1ccc(SCCNC(=O)c2ccccc2C)cc1 | 5% | 3% | 16 | 16µM* | -4%
O=C(Cc1cnn(-c2ccccc2)c1)c1ccc(O)c(O)c1O | 3.2µM* | ? | 59 | 28µM* | -22%
CCN(CC)S(=O)(=O)c1ccc(N2CCOCC2)c(NC(=O)c2cccc(C#N)c2)c1 | -3% | -7%[46 µM] | . | . | .
CCCOC(=O)c1c(N)sc2c1CCC2 | 28µM* | 9% | -18 | -20% | -8%
COc1cc(NS(=O)(=O)c2ccc(NC(=S)NC(=O)c3sc4cc(F)ccc4c3Cl)cc2)nc(OC)n1 | 8.9µM* | -1% | 8 | 16µM* | 4%
CCCCOC(=O)C1=C(C)Nc2nnnn2C1c1ccccc1Cl (stereo unspecified) | 0.45µM* | ? | -7 | -8% | -9%
CCOC(=O)c1ccccc1NC(=O)CN(c1ccccc1)S(=O)(=O)N(C)C | 28µM* | 2% | 3 | -5% | -5%
Clc1ccccc1OCc1nnc(-c2ccccc2Br)o1 | ? | 2% | -10 | 20µM* | -4%
CCOC(=O)CSc1nc2ccc(NC(=O)c3ccccc3F)cc2s1 | . | -12%[46 µM] | . | . | .
Cc1nn2c(=O)cc(COC(=O)c3ccccc3NC(=O)c3ccccc3C)nc2s1 | . | -7%[46 µM] | . | . | .
CCN(CC)c1ccc(/C=C2\CCC(/C=C(\C#N)C(=O)Nc3ccccc3F)=C2N2CCOCC2)cc1 | ? | -13% | 48 | 11µM* | -2%
CCOc1ccc(OCc2ccc(C(=O)OCc3ccccn3)o2)cc1 | ? | 3% | -13 | 25µM* | 1%
Clc1ccc(-c2nc3sccn3c2/C=N/OCc2ccc(Cl)c(Cl)c2)cc1 | 6% | . | . | . | .
CCC(CC)c1nnc(NC(=O)Cc2ccccc2[N+](=O)[O-])s1 | 20µM* | -4%[46 µM] | . | . | .
Cc1ccc(C(=O)N2CCN(c3cccc(Cl)c3)CC2)cc1C | ? | ? | ? | -17% | -6%
CS(=O)(=O)NCC(c1ccco1)N1CCN(c2ccccc2)CC1 (stereo unspecified) | . | -17%[46 µM] | . | . | .
COC(=O)[C@H]1CC=C[C@H]2CCN(Cc3ccc(Cl)c(Cl)c3)C(=O)[C@@H]12 | ? | . | . | -12% | -9%[0.00818 µM]
Brc1ccc(OCCCCCN2CCOCC2)cc1 | -13% | . | . | . | .
COCCNC(=O)CSc1nc2cc3c(cc2c(=O)n1CCCC(=O)NCCc1ccc(OC)c(OC)c1)OCO3 | -1% | 11%[46 µM] | . | . | .
OCC1OC(n2cnc3c(=S)nc[nH]c32)C(O)C1O (stereo unspecified) | ? | ? | . | -11% | 1%
N#CC(c1ccccc1)c1ccc(C(=O)c2ccc(F)cc2)cc1 (stereo unspecified) | 20µM* | ? | 36 | ? | -8%
CC1Cc2nc(SCC(=O)N3CCCc4ccccc43)n(C)c(=O)c2S1 (stereo unspecified) | ? | ? | 34 | -11% | -7%
SMILES | ALDH1A1 inh | LMNA splice mod | PNC inhibitor | HPGD block | 12-hLO inh
Cc1cc2c(cc1S(=O)(=O)Nc1cccc(C#N)c1)OCC(=O)N2 | . | 4%[46 µM] | . | . | .
CCN(C(=O)c1ccc2c(Cl)c3c(nc2c1)CCC3)c1ccc(C)c(C)c1 | 14µM* | ? | 62 | ? | -3%
Cc1ccc(NC(=O)Cn2cccc2)cc1Cl | 11µM* | ? | 17 | 16µM* | 1%
CSC(=Nc1ccccc1)C1=C(O)COC1=O | 25µM* | -4% | 16 | -2% | 39%
CCN1C(=O)C(NC(C)=O)c2cc(Br)ccc21 (stereo unspecified) | ? | -1% | -7 | 1% | 1%
O=Cc1ccc2noc(-c3ccc(Cl)cc3)c2c1 | 22µM* | -1% | -9 | -24% | -14%
CCn1cc(C(=O)Nc2ccc(C)c([N+](=O)[O-])c2)cn1 | ? | ? | -87* | -16% | -5%
Cc1ccc(CNC(=O)CSc2nc3ccsc3c(=O)n2-c2ccc(Br)cc2)cc1 | . | 18%[46 µM] | . | . | .
